Results on 65 compounds are retold here after the antibiotic and cytotoxicity screens of Wong et al. (2023).

Among all 39,000 compounds or so, about 1,500 (3.8%) were called active. Only a selection was taken, and actives are over-represented in it overall.

In this assay the test system is HSkMC (human skeletal muscle cells). The assay is described as follows: cytotoxicity call (relative viability < 0.9). The following applies: 10 µM.
In the case of `C[C@@H]1CCCCO[C@H](CN(C)C(=O)Cc2ccccc2)[C@H](C)CN([C@@H](C)CO)C(=O)c2cc(NC(=O)Cc3ccccc3)ccc2O1`, the cytotoxicity call is “inactive”. The result for `C[C@@H]1CCCCO[C@H](CN(C)S(=O)(=O)c2cccs2)[C@@H](C)CN([C@@H](C)CO)C(=O)c2cc(NC(=O)Nc3cccc4ccccc34)ccc2O1` reads “inactive”; that for `Cn1c(=O)[nH]c2nnc(-c3ccccn3)nc2c1=O`, “inactive”; that for `C[C@H]1CN([C@@H](C)CO)C(=O)c2cc(NS(=O)(=O)c3cn(C)cn3)ccc2O[C@@H]1CN(C)Cc1ccc(C(=O)O)cc1`, “inactive”.

Take `C[C@@H](NC(=O)C[C@H]1C=C[C@H](NC(=O)CN2CCOCC2)[C@H](CO)O1)c1ccccc1`: the cytotoxicity call is “inactive”. Turning to `CN1C(=O)CO[C@H]2CN(C(=O)NCc3cccnc3)C[C@@H]21`, the cytotoxicity call was “inactive”.

As for `O=C(C[C@@H]1CC[C@@H]2[C@H](COC[C@@H](O)CN2S(=O)(=O)c2ccccc2)O1)NCc1ccc2c(c1)OCO2`, the cytotoxicity call was “inactive”. With `COc1ccc(C#Cc2cccc(-c3nc(C(=O)N[C@@H]4CCN(Cc5ccccc5)C4)cc4c3[C@H](CCO)N(S(=O)C(C)(C)C)C4)c2)cc1OC` (stereo not given in full), the cytotoxicity call was “inactive”.

On to `COc1c(C)cccc1C(=O)N1CC[C@H](c2nn(CCN)c3ncccc23)C1`, for which the cytotoxicity call is “inactive”. With `C[C@H]1CN([C@@H](C)CO)C(=O)c2cc(NC(=O)Nc3ccc(F)cc3)ccc2O[C@H]1CN(C)Cc1ccc(Oc2ccccc2)cc1`, the cytotoxicity call was “inactive”. For the compound `C[C@H](CO)N1C[C@H](C)[C@@H](CN(C)S(=O)(=O)c2ccc(Cl)cc2)Oc2ccc(NC(=O)Nc3ccc(C(F)(F)F)cc3)cc2CC1=O`, the cytotoxicity call is “inactive”.

With `C[C@H]1CCCCO[C@H](CN(C)C(=O)Nc2ccccc2)[C@@H](C)CN([C@@H](C)CO)C(=O)c2cc(NC(=O)CCC(F)(F)F)ccc2O1`, the cytotoxicity call was “inactive”.

Regarding `CN(C)/N=N/c1nc[nH]c1C(N)=O`, the cytotoxicity call was “inactive”. Consider `COc1ccc2c3c([nH]c2c1)[C@@H](CO)N(CC1CCOCC1)C[C@]13CCN(CC1)C(=O)C1CCOCC1`, for which the cytotoxicity call was “inactive”. As for `Cc1cc(O)c(C(C)C)cc1Cl`, the cytotoxicity call is “inactive”. Take `CCCCCCO[C@H](C)c1c(c/2[nH]c1/C=C/1\N=C(/C=C/3\NC4=C(CC(=O)C4=C3C)C3=N/C(=C2)[C@@H](C)[C@@H]3CCC(=O)O)C(=C1C)CC)C`: the cytotoxicity call is “active”. With `C[C@@H]1CN([C@H](C)CO)C(=O)c2cccc(NC(=O)Nc3ccc(F)cc3)c2O[C@H]1CN(C)C(=O)Nc1ccc(C(F)(F)F)cc1`, the cytotoxicity call is “inactive”.

On to `C[C@H](CO)N1C[C@H](C)[C@@H](CN(C)Cc2ccc(Cl)c(Cl)c2)Oc2ccc(NC(=O)CCC(F)(F)F)cc2CC1=O`, for which the cytotoxicity call was “inactive”.

Consider `C[C@@H]1CCCCO[C@@H](CN(C)Cc2ccc(Cl)c(Cl)c2)[C@H](C)CN([C@@H](C)CO)C(=O)c2cc(N(C)C)ccc2O1`, for which the cytotoxicity call is “inactive”. Consider `C[C@H]1CN([C@@H](C)CO)C(=O)c2c(c3ccccc3n2C)-c2ccccc2CO[C@@H]1CN(C)S(=O)(=O)c1ccc(Cl)cc1`, for which the cytotoxicity call is “inactive”. The result for `C[C@@H]1CN([C@@H](C)CO)C(=O)c2c(c3ccccc3n2C)-c2ccccc2CO[C@@H]1CN(C)Cc1cccc(C(F)(F)F)c1` reads “active”; that for `O=C(CCCCC(=O)N/N=C/c1cc[n+]([O-])cc1)NO`, “inactive”. As for `C[C@@H]1CN([C@H](C)CO)C(=O)Cc2cc(NS(=O)(=O)c3ccc(Cl)cc3)ccc2O[C@H]1CN(C)C(=O)Nc1cccc2ccccc12`, the cytotoxicity call was “inactive”.

Turning to `C[C@@H]1CN([C@H](C)CO)S(=O)(=O)c2ccc(C#CC3(O)CCCC3)cc2O[C@H]1CN(C)C(=O)c1ccncc1`, the cytotoxicity call is “inactive”. Regarding `C[C@@H]1CN([C@H](C)CO)C(=O)c2cc(NS(C)(=O)=O)ccc2O[C@@H]1CN(C)Cc1ccc(C(=O)O)cc1`, the cytotoxicity call is “inactive”. Turning to `CC1(C)C(=O)C=CC2(C)C1CC(=O)C1(C)C2CCC2(C)C(c3ccoc3)OC(=O)C3OC321` (stereo not given), the cytotoxicity call is “inactive”. As for `O=C(N[C@@H]1CC=CC[C@H](CC(=O)N(CCO)Cc2ccccc2)C(=O)N[C@@H](Cc2ccccc2)COC1=O)OCC1c2ccccc2-c2ccccc21`, the cytotoxicity call is “inactive”. As to `N#CC(c1ccccc1)(c1ccccc1)c1ccccc1Cl`, the cytotoxicity call was “inactive”. As to `CC1NC(=O)C2CCCN2C(=O)C(CC(N)=O)NC(=O)C2CSSCC(N)C(=O)NC3CSSCC(NC1=O)C(=O)NC(C(C)O)C(=O)NCC(=O)NC(C(=O)NC(Cc1ccc(O)cc1)C(=O)O)CSSCC(NC(=O)C(Cc1ccc(O)cc1)NC(=O)C(CCC(=O)O)NC3=O)C(=O)N2` (stereo not given), the cytotoxicity call was “inactive”. For the compound `C[C@@H]1CCCCO[C@H](CN(C)C(=O)C2CCCCC2)[C@@H](C)CN([C@H](C)CO)C(=O)c2cc(NS(=O)(=O)c3ccc(Cl)cc3)ccc2O1`, the cytotoxicity call was “inactive”. For the compound `C[C@@H]1CCCCO[C@H](CN(C)CC2CC2)[C@@H](C)CN([C@H](C)CO)C(=O)c2cc(NC(=O)CCC(F)(F)F)ccc2O1`, the cytotoxicity call is “inactive”. On to `Cc1ccc(S(=O)(=O)Nc2ccc3c(c2)C(=O)N([C@H](C)CO)C[C@H](C)[C@@H](CN(C)C(=O)NC(C)C)O3)cc1`, for which the cytotoxicity call is “inactive”. On to `C[C@@H]1CN([C@H](C)CO)S(=O)(=O)c2ccc(C#Cc3ccncc3)cc2O[C@H]1CN(C)C(=O)C1CCOCC1`, for which the cytotoxicity call was “inactive”. `C[C@H]1CN([C@@H](C)CO)C(=O)c2cccc(NC(=O)Nc3ccc(C(F)(F)F)cc3)c2O[C@@H]1CN(C)S(=O)(=O)c1ccc(Cl)cc1`: the cytotoxicity call is “active”. With `C[C@@H]1CN([C@@H](C)CO)C(=O)c2cccc(NC(=O)Nc3ccccc3)c2O[C@@H]1CN(C)C(=O)Nc1cccc2ccccc12`, the cytotoxicity call is “active”. `CON(C)c1nc(Oc2ccc(=O)[nH]n2)nc(N(C)C)n1`: the cytotoxicity call is “inactive”. Then `COc1ccc2c3c([nH]c2c1)[C@H](CO)N(C[C@]13CCN(CC1)C(=O)Nc1c(noc1C)C)C(=O)Nc1ccc(cc1)F`, with “inactive”; and `C[C@@H]1CN([C@@H](C)CO)C(=O)Cc2cc(NC(=O)CCC(F)(F)F)ccc2O[C@H]1CN(C)S(=O)(=O)c1ccccc1`, with “inactive”.

Turning to `CN(C)CCN1C[C@H]2OCCN(Cc3cnn(C)c3)[C@H]2C1`, the cytotoxicity call is “inactive”. Regarding `C[C@@H]1CN([C@H](C)CO)C(=O)CCCn2nncc2CO[C@@H]1CN(C)C(=O)Nc1cccc(Oc2ccccn2)c1`, the cytotoxicity call was “inactive”. Regarding `C[C@H]1CN([C@@H](C)CO)C(=O)c2c(c3ccccc3n2C)-c2ccccc2CO[C@H]1CN(C)C(=O)Nc1cccc(Cl)c1Cl`, the cytotoxicity call is “inactive”. Turning to `O=C(C[C@@H]1CC[C@@H]2[C@H](COC[C@H](O)CN2S(=O)(=O)c2cccc(F)c2)O1)NCCCN1CCOCC1`, the cytotoxicity call was “inactive”. The result for `CO[C@@H]1CN(C)C(=O)c2ccc(NC(=O)Nc3cccc(F)c3)cc2OC[C@@H](C)N(C(=O)Nc2c(C)noc2C)C[C@@H]1C` reads “inactive”; that for `C[C@@H]1CN([C@H](C)CO)C(=O)c2cc(NC(=O)Nc3cccc4ccccc34)ccc2O[C@H]1CN(C)C(=O)NC1CCCCC1`, “active”. As to `COc1ccc(NC(=O)Nc2ccc3c(c2)C(=O)N([C@@H](C)CO)C[C@H](C)[C@@H](CN(C)CC2CCCCC2)O3)cc1`, the cytotoxicity call was “inactive”. For `C[C@@H]1CN([C@@H](C)CO)C(=O)Cc2cc(NC(=O)Nc3ccc(C(F)(F)F)cc3)ccc2O[C@@H]1CN(C)Cc1ccc(Cl)c(Cl)c1`, the cytotoxicity call was “active”. For `CNC(=O)C[C@@H]1CC[C@@H]2[C@H](COC[C@H](O)CN2C(=O)Nc2cccc(OC)c2)O1`, the cytotoxicity call was “inactive”. As to `C[C@H](CO)N1C[C@H](C)[C@@H](CN(C)Cc2ccc3c(c2)OCO3)Oc2c(NC(=O)Nc3ccc(C(F)(F)F)cc3)cccc2C1=O`, the cytotoxicity call is “active”.

For the compound `C#CC1(O)CCC2C3CCC4=CCCCC4C3CCC21C` (stereo not given), the cytotoxicity call was “active”. As for `NC(=O)c1cn([C@@H]2O[C@H](CO)[C@@H](O)[C@H]2O)c2ncnc(N)c2c1=O`, the cytotoxicity call is “active”. `O=C(C[C@H]1C=C[C@H](NS(=O)(=O)c2ccc(F)cc2)[C@@H](CO)O1)NCCN1CCCCC1`: the cytotoxicity call is “inactive”.

Regarding `C[C@@H]1CCCCO[C@@H](CN(C)Cc2ccc(C(F)(F)F)cc2)[C@H](C)CN([C@H](C)CO)C(=O)c2cc(NC(=O)Nc3ccc4c(c3)OCO4)ccc2O1`, the cytotoxicity call was “active”.

In the case of `C[C@@H]1CN([C@H](C)CO)C(=O)c2cc(NC(=O)Cn3cnnn3)ccc2O[C@H]1CN(C)Cc1ccc(-c2ccccc2)cc1`, the cytotoxicity call is “inactive”. As for `COc1ccccc1-c1cccc(-c2nc(C(=O)NCc3ccncc3)cc3c2[C@H](CCO)N([S@@](=O)C(C)(C)C)C3)c1`, the cytotoxicity call was “active”.

With `C[C@H]1CN([C@@H](C)CO)C(=O)Cc2cc(NS(=O)(=O)c3ccc(Cl)cc3)ccc2O[C@@H]1CN(C)Cc1ccc(C(F)(F)F)cc1`, the cytotoxicity call was “active”.

Consider `CS(=O)(=O)N1CC(=O)Nc2ccccc21`, for which the cytotoxicity call is “inactive”. In the case of `COc1ccc(NC(=O)Nc2ccc3c(c2)C(=O)N([C@H](C)CO)C[C@@H](C)[C@@H](CN(C)Cc2ccc(C(=O)O)cc2)OCCCC[C@H](C)O3)cc1`, the cytotoxicity call is “inactive”. `C=CC(=O)Nc1cccc(Nc2nc(Nc3ccc(NC4CN(CCF)C4)cc3OC)ncc2C(F)(F)F)c1`: the cytotoxicity call is “active”. Turning to `COc1ccccc1-c1cnc2c(c1)C(=O)N([C@@H](C)CO)C[C@H](C)[C@H](CN(C)C(=O)c1cccnc1)O2`, the cytotoxicity call was “inactive”.

Take `C[C@H]1CN([C@@H](C)CO)C(=O)Cc2cc(NC(=O)Nc3ccc(C(F)(F)F)cc3)ccc2O[C@H]1CN(C)C(=O)Nc1cccc2ccccc12`: the cytotoxicity call was “inactive”. As to `Cn1c(=O)c2c(ncn2C[C@@H](O)CO)n(C)c1=O`, the cytotoxicity call was “inactive”. The result for `Cc1noc(C)c1S(=O)(=O)N(C)C[C@H]1Oc2ccc(NC(=O)Cn3cnnn3)cc2C(=O)N([C@H](C)CO)C[C@H]1C` reads “active”; that for `C[C@H](CO)N1C[C@H](C)[C@H](CN(C)Cc2ccc(-c3ccccc3)cc2)Oc2ccc(NS(=O)(=O)c3ccc(F)cc3)cc2CC1=O`, “active”; that for `C[C@H]1CCCCO[C@H](CN(C)Cc2ccc(Cl)c(Cl)c2)[C@@H](C)CN([C@@H](C)CO)C(=O)c2cc(NC(=O)Nc3ccc(F)cc3)ccc2O1`, “inactive”. In the case of `C[C@@H]1CCCCO[C@H](CN(C)Cc2ccc(Cl)c(Cl)c2)[C@H](C)CN([C@@H](C)CO)C(=O)c2cc(NC(=O)C3CCCCC3)ccc2O1`, the cytotoxicity call is “inactive”.
